# In all, about 340,000 compounds went through this assay and about 1,400 (0.41%) were called active. The entries come from a sample that favours actives as a whole. Unmarked numbers belong to inactive results.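 Rule for the calls: active = response above a set limit, near 3 SD of response in nonfluorescent compounds (cut at about 42% in these data); inactive = the rest.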
# Molecular target: Beta-2 adrenergic receptor (Homo sapiens) (UniProt P07550)
# Assay: beta2AR agonists driving receptor internalization, primary screen, cell-based, FAP fluorogen, flow cytometry (AID 504454)
# Settings: Am2.2-beta2AR cells, stronger effect = higher value, concentration not given here
# Beta-2 adrenergic receptor (Homo sapiens), sequence (P07550 whole entry, looked up): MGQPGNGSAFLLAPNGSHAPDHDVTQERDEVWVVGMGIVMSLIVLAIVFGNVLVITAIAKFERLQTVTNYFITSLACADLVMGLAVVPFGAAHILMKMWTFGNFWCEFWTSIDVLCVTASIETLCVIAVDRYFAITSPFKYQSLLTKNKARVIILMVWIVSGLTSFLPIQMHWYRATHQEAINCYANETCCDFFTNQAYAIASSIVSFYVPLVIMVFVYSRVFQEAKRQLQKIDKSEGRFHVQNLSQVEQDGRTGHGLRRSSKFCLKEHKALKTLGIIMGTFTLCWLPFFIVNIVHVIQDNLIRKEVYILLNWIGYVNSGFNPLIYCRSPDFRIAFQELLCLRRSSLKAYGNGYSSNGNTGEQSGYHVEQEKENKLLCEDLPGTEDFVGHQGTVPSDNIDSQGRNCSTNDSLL
row,Structure (SMILES),response
1,S=c1[nH]nc(Nc2ccccc2)s1,16.4%
2,Cc1cc(C)c(S(=O)(=O)n2cc(C(C)C(N)C(=O)O)c3ccccc32)c(C)c1 (centres undefined),3.12%
3,O=C(Nc1ccc([N+](=O)[O-])cc1)C1CC12CCC2 (centres undefined),-2.03%
4,CCCCN=C1N/C(=C\c2ccco2)C(=O)N1c1ccccc1,0.77%
5,COc1ccc(CCNC(=O)C(=O)Nc2ccc3nc4n(c(=O)c3c2)CCCCC4)cc1OC,-7.18%
6,CCC(c1nnc(SCC(=O)NNC(=O)c2ccccc2)n1Cc1ccccc1)N(C)C (centres undefined),-7.18%
7,CC(=O)Nc1ccc(N2C(=O)CC(Sc3nccc(C)n3)C2=O)cc1 (centres undefined),1.18%
8,CCCC(=O)Nc1nnc(CC(=O)OCC)s1,8.2%
9,O=C(CNC(=O)c1ccccc1F)OCC(=O)c1c[nH]c2ccccc12,10.7%
10,COc1ccc(Cl)cc1NC(=O)CN1CCN(C(=O)N2CCOCC2)CC1,1.88%
11,CCCOc1ccc(/C=N/NC(=O)C2CC2)c(OCCC)c1,-16.2%
12,Cc1ccc2[nH]c(=O)c(CN(C)S(=O)(=O)c3cccc4nonc34)cc2c1,-5.68%
13,Cc1ccc(CNC(=O)CCC(=O)N2CC(C)Sc3ccccc32)cc1 (centres undefined),-5.01%
14,CCOC(=O)c1c(-c2ccccc2)oc2ccc(OCC(=O)NN)cc12,27.5%
15,CCOc1cc(C)c(S(=O)(=O)NCc2ccccn2)cc1C,-7.14%
16,CCN(CC)C(=O)CSc1nnc(CNc2ccc(F)cc2)n1Cc1ccco1,-1.42%
17,CCOC(=O)c1ccc(NC(=O)Cn2nnc(-c3ccc(C)cc3)n2)cc1,91.8% (active)
18,CCCn1c(N)c(C(=O)CSc2nnc3n2CCCCC3)c(=O)[nH]c1=O,-3.04%
19,Cc1ccc(NC(=O)COc2ccc(/C=C3/NC(=O)NC3=O)cc2)cc1,7.62%
20,Cc1ccc(-c2nnc(SCC(=O)N/N=C/c3cccs3)n2-c2ccc(C)cc2)cc1,-11.9%

row,Structure (SMILES),response
1,NC(N)=N/N=C/c1ccc(OCc2ccc(Cl)cc2Cl)cc1,59.6% (active)
2,COc1cccc(Cn2cc(/C=N/NC(=O)c3cc(O)cc(O)c3)c3ccccc32)c1,3.63%
3,O=C(N/C(=C\c1ccc([N+](=O)[O-])cc1)C(=O)N1CCCCC1)c1ccco1,72.5% (active)
4,CC(C)(C)OC(=O)CNC(=O)c1[nH]cnc1C(=O)N[C@@H](Cc1ccccc1)C(=O)OCc1ccccc1,10.2%
5,COc1ccc(CCNC(=O)C2CCCN(S(=O)(=O)c3ccc(OC)cc3)C2)cc1 (centres undefined),-1.09%
6,CCC(C)(C)NC(=O)CN(C(=O)C(=O)Nc1ccc2c(c1)OCCO2)C(C)(C)CC,0.65%
7,O=S(=O)(Cc1cc(Sc2ccccc2)nc(-c2ccccc2)n1)c1ccccc1,7.22%
8,CC(=O)Nc1ccc(S(=O)(=O)N2CCN(CCCOc3cc(C)ccc3C)CC2)cc1,3.77%
9,CC[n+]1cc(C)ccc1/C=C/c1ccc(N(C)C)cc1,-468%
10,CC/S(CC1CC1(Cl)Cl)=N\S(=O)(=O)c1ccc(C)cc1 (centres undefined),-2.93%
11,Cc1ccc2nc(-c3ccc(NC(=O)c4cccnc4)cc3)oc2c1,17.5%
12,CC(=O)Nc1ccc(Nc2c3ccccc3nc3ccccc23)cc1,51.1% (active)
13,CCN(CC)Cc1csc2ccc(Br)cc12,5.63%
14,COC(=O)N/N=C/c1cn(CCCOc2ccc(C)cc2)c2ccccc12,105% (active)
15,Cc1cc(N2CCOCC2)nc(-c2ccc(Br)cc2)n1,-1.94%
16,O=C(Cn1nc(Cc2cccnc2)c2ccccc2c1=O)NCC1CCCO1 (centres undefined),-13.8%
17,O=S(=O)(c1ccccc1)c1nc(Cc2ccccc2)oc1N1CCOCC1,6.12%
18,CC(C)(C)OC(=O)N1CCC(NC(=O)c2[nH]cnc2C(=O)N[C@@H](Cc2ccccc2)C(=O)OCc2ccccc2)CC1,78.6% (active)
19,CCOC(=O)c1c(-c2ccccc2)oc2cc(Br)c(O)cc12,-5.83%
20,Cc1ccc(Sc2cc(N3CCOCC3)nc(-c3ccccc3)n2)cc1,42.7% (active)

row,Structure (SMILES),response
1,COc1ccc(OC)c(/C=N/NC(=O)CSc2nnc(C)n2-c2ccccc2)c1,8.61%
2,O=S(=O)(Nc1ccc2cn[nH]c2c1)c1ccccc1,4.15%
3,CC(=O)Nc1ccc(NC(=O)C(C)OC(=O)c2ccccc2C(=O)c2ccc(Cl)c([N+](=O)[O-])c2)cc1 (centres undefined),20.8%
4,Cn1c(=O)oc2cc(S(=O)(=O)NCCC(=O)NCc3ccccc3Cl)ccc21,0.87%
5,CCCN(Cc1cc2cccc(C)c2[nH]c1=O)S(C)(=O)=O,9.7%
6,Oc1ccccc1C1=NN(c2ccccc2)C(c2ccccc2)C1 (centres undefined),13.4%
7,CCOC(=O)c1cnc2c(c(C)nn2CC)c1Cl,0.74%
8,COc1cc(C(C(=O)NC2CCCC2)N(C(=O)c2ccco2)c2ccccc2C(C)=O)cc(OC)c1OC (centres undefined),2.2%
9,Cc1c(/C=N/N2C(=O)C3C4C=CC(C4)C3C2=O)c2ccccc2n1C (centres undefined),-4.99%
10,O=C(/C=C/Sc1ncn[nH]1)c1ccc(Cl)cc1,78.1% (active)
11,COc1cc(C2C3=C(CCCC3=O)OC3=C2C(=O)CCC3)ccc1OCC(=O)Nc1ccccc1,3.2%
12,CC(C)(C)NC(=O)CN(C(=O)c1ccc(Cl)nc1)c1cccc2ccccc12,1.65%
13,O=S(=O)(Nc1ccc2[nH]ncc2c1)c1ccccc1Cl,60.7% (active)
14,CCOc1cc(/C=C2/N=C(c3ccc(C(C)(C)C)cc3)OC2=O)cc(Cl)c1OS(C)(=O)=O,-2.17%
15,COc1ccc(Cl)cc1N(CC(=O)N/N=C/c1ccc(OCC(N)=O)cc1)S(C)(=O)=O,-3.08%
16,CCCOc1ccc(C(=O)C(CCC(CNCC)C(=O)c2ccc(OCCC)cc2)CNCC)cc1 (centres undefined),46.1% (active)
17,COc1ccc2ccccc2c1CNc1nnnn1C,-4.52%
18,COc1ccccc1/C=C/C(=O)NC(=S)N1CCOCC1,-6.28%
19,COc1ccnc(Oc2ccccc2)c1-c1ncn[nH]1,1.34%

# Source: PubChem BioAssay AID504454 (NMMLSC, 2011)
